Tb PYK inh – T. brucei pyruvate kinase inhibition. TbPYK enzyme, Kinase-Glo Plus ATP luminescence, 45 min. Potency, µM (highest dose often 76.8 µM), for inactives: top-dose activity, negative = inhibition, usual class: inhibitors. AID 624173. actives 0.12% (n = 410,000); note: potency is the fitted concentration of half-maximal effect; nearly all actives have a fitted effect of over 50% in size
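ADP (130 uM final) triggers the TbPYK reaction after compound addition; incubation is 45 min at room temperature. Kinase-Glo Plus is then added and luminescence imaged. Normalized data are fitted to concentration-effect curves.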
FBPA Giardia inh – inhibitors of Giardia lamblia fructose-1,6-bisphosphate aldolase. actives 0.71% (n = 290,000). purified Giardia FBPA. AID 2451. Potency, µM (doses to about 59.6 µM), for inactives: at the top dose activity, negative = inhibition, hits mostly inhibitors; note: potency is the fitted concentration of half-maximal effect; nearly all actives have a fitted effect of over 55% in size
Target sequence (A8B2U2 whole entry, looked up): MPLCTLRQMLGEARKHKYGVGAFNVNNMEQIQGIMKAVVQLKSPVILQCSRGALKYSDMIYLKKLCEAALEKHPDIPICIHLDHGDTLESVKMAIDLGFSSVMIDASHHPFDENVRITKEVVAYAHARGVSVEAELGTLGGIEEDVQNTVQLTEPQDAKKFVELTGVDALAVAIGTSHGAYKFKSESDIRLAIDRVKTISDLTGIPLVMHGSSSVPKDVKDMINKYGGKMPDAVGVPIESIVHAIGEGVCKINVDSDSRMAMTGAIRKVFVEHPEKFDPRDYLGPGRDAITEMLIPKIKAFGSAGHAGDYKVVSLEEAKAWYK
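40 nM FBPA preincubated 10 min at RT with compound (up to 57.5 uM final), then substrate plus GAPDH/TPI/NAD/arsenate coupling and diaphorase/resazurin added. Fluorescence read after 20 min at RT, 525/598 nm.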
HCMV antiviral – blocks human cytomegalovirus replication; actives 4.5% (n = 410,000); activity change, negative = inhibition, % at 57.5 µM; HFF cells, HCMV-luciferase reporter, 72 h; hits give low values; in the data active = activity change below about -60%; inconclusive = no clear call, values can overlap the other calls; inactive = above about -39%
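Inhibition of viral replication was scored as loss of reporter luminescence in HFFs infected with HCMV-luciferase (MOI 1 PFU/cell) for 72 h; compounds tested at 2 doses, normalized to buffer and Salinomycin controls.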
FMDV inh – blocks foot and mouth disease virus; FMDV antiviral cell-based qHTS; AID 1159524; Potency, µM (highest dose often 57.9 µM), for inactives: at the highest dose activity change, negative = inhibition, most hits filed as inhibitors; actives 1.2% (n = 410,000); calls by dose curve; tested in HEK293T cells; note: read-out not given here; potency is the fitted concentration of half-maximal effect; nearly all actives have a fitted effect of over 45% in size
Sm TGR block – inhibitors of Schistosoma mansoni thioredoxin glutathione reductase | Q962Y6 | purified TGR, DTNB reduction, TNB absorbance 405 nm | Potency, µM (doses to about 114 µM), for inactives: top-dose activity change, negative = inhibition, usual class: inhibitors | actives 3% (n = 360,000) | AID 485364; note: potency is the fitted concentration of half-maximal effect; nearly all actives have a fitted effect of over 60% in size
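First, TGR (20 nM dispensed) and NADPH were mixed with compound. Second, a 15 min room-temperature incubation followed. Third, further NADPH and then DTNB were added to start the reaction. Finally, TNB absorbance was monitored kinetically.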
RE007 growth inh – less growth of the S. pombe RE007 Vpr strain; S. pombe RE007 Vpr strain, BacTiter-Glo ATP luminescence, 24 h; Potency, µM (highest dose often 92.2 µM), for inactives: at the top dose activity change, negative = less growth, most hits filed as inhibitors; actives 0.21% (n = 360,000); AID 651644; active = well fitted falling curve with a large enough effect; inconclusive = small, poorly fitted or top-dose-only effect; inactive = no such curve, though single readings can be large or run the other way; note: potency is the fitted concentration of half-maximal effect; nearly all actives have a fitted effect of over 50% in size
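Fission yeast strain RE007, carrying one chromosomally integrated HIV-1 vpr copy, was seeded at OD 0.01 in PMG+AL medium with 23 nL pinned compound. After 24 h at 30 °C and 99% humidity, viability was read by BacTiter-Glo luminescence.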
* = called active by the depositor; ? = inconclusive; · = not tested or not shown; [ ] = another dose, or the depositor's remark. In the library only some 7.7% were active in any assay of this set; here they are far more common. Unless noted, calls come from the whole dose curve; as a rule, active = well fitted curve in the direction sought with a large enough effect; inconclusive = small, poorly fitted or top-dose-only effect, or another doubt; inactive = no such curve, though single readings can be large; an effect the other way counts as inactive or inconclusive. % is set by controls: 0 for no effect and ±100 for the full control effect.

SMILES	Tb PYK inh	FBPA Giardia inh	HCMV antiviral	FMDV inh	Sm TGR block	RE007 growth inh
CC[C@H](C)/C=C(C)/C=C/C(=O)Cc1cc(O)c(C)c(O)c1C=O	0.0%	-20.5%	3.6	-14.1%	28.2µM*	10.9%
CCC(=O)O[C@@H]1CC(=O)O[C@H](C)CC=CC=C[C@@H](O)[C@H](C)C[C@H](CC=O)[C@H](O[C@H]2O[C@H](C)[C@@H](O[C@H]3C[C@@](C)(O)[C@@H](OC(=O)CC)[C@H](C)O3)[C@H](N(C)C)[C@H]2O)[C@H]1OC	·	-3.3%	·	·	25.1µM*	·
COc1ccc(NC(=O)C(C)n2nc(-c3ccc(C)c(C)c3)ccc2=O)cc1OC (centres undefined)	-4.4%	·	10.3	0.0%	-13.7%	·
Cc1ccc(NC(=O)c2ncoc2-c2ccco2)cc1Cl	-10.3%	·	49.9	?	1.6%	·
Cc1ccc(C)c(N2CCN(C(=O)C3CCCN(c4ncnc5c4nc4n5CCCCC4)C3)CC2)c1 (centres undefined)	5.1%	2.9%	-69.0*	?	-19.6%	15.6%
COc1cccc(N2CCc3c(C)nc4ccc(Cl)cc4c32)c1	-3.0%	11.5%	-22.0	?	0.8%	8.6%
CCOc1ccc(NC(=O)C2CCCN(S(=O)(=O)c3ccc(Br)s3)C2)cc1 (centres undefined)	3.1%	·	-4.0	-3.2%	-8.8%	·
O=C(CSc1c2c(nc3cc(Cl)ccc13)CCCC2)N1CCN(c2ccccc2)CC1	0.2%	·	-78.0*	?	1.6%	·
O=C(N/N=C/c1cc(Br)c(Br)o1)C(O)c1ccccc1 (centres undefined)	-0.9%	-15.3%	4.0	24.8%	39.8µM*	-8.1%
Cc1ccc(-c2nn(-c3cccc(F)c3)cc2CN2CCN(c3ccccn3)CC2)o1	-8.7%	-15.3%	-10.8	-20.8%	?	-6.8%
CCOc1cc(C(=O)N2CC(=O)Nc3ccc(F)cc3C2c2ccccc2)cc(OCC)c1OCC (centres undefined)	4.3%	·	18.8	-7.5%	0.3%	·
Fc1ccc(Nc2nc(SCc3cccc(Cl)c3)nc3ccccc23)cc1	1.0%	·	-94.8*	-26.5%	3.3%	·
CS(=O)(=O)N1CCc2cc(C(=O)N3CCN(c4cccc(Cl)c4)CC3)ccc21	0.3%	·	3.9	-18.4%	-2.9%	-4.3%
COc1cc(CC2COC(c3ccc(O)c(OC)c3)C2COC(C)=O)ccc1O (centres undefined)	5.7%	-5.8%	-2.2	-17.1%	39.8µM*	-1.4%
CCC(C)c1ccc(C(C)NC(=S)NC2CCCCC2)cc1 (centres undefined)	-1.0%	?	-73.1*	?	16.4%	2.2%
CCOc1ccccc1CN1CCC(Oc2ccc(C(=O)NCc3ccccn3)cc2)CC1	0.8%	9.3%	6.5	-21.4%	-22.8%	13.1%
COc1cccc(N2C(=O)CN(Cc3ccc(OC)c(OC)c3)C2=S)c1	0.1%	11.6%	42.7	-19.6%	0.0%	0.1%
CCOC(=O)c1c(C)[nH]c(C)c1S(=O)(=O)NCCN1CCN(c2cc(Cl)ccc2C)CC1	30.8%	0.3%	-72.4*	6.9%	-8.4%	-3.8%
CCOC(=O)C1=CC2(CC)CCCN3CCc4c(n1c1ccccc41)C32 (centres undefined)	·	-2.2%	·	9.3%[97.4 µM]	·	·
O=C(Nc1ccc2[nH]c3c(c2c1)CCCC3)c1ccco1	-0.7%	?	-23.8	7.4%	44.7µM*	?
Cc1ccc(-n2c(=O)c3cccnc3n2CC(=O)Nc2cc(C)cc(C)c2)cc1	2.4%	·	-19.0	-15.2%	-0.5%	·
O=C(Nc1ccc(Nc2ccccc2)cc1)c1c(Cl)cccc1Cl	-11.3%	·	-74.5*	16.1%	·	-7.5%
COC(=O)C1=C(O)/C(=C\c2ccc(CNC(=O)C(=O)Nc3ccc(C)cc3)o2)N=C1C	-1.4%	?	17.7	14.7%	17.8µM*	-12.6%
COc1cccc([C@@H]2Oc3ccc(OC)cc3C[C@H]2OC(=O)N[C@H](C)C2CCCCC2)c1	·	-3.3%	·	·	·	·
CC1(Cc2ccc3ccccc3n2)C(=O)Nc2ccc(OC(F)(F)F)cc21 (centres undefined)	7.5%	·	-98.3*	-20.7%	·	-3.1%
SMILES	Tb PYK inh	FBPA Giardia inh	HCMV antiviral	FMDV inh	Sm TGR block	RE007 growth inh
Cc1nc(NCCc2ccccc2)c2oc3ccccc3c2n1	-10.1%	-3.2%	-80.7*	?	1.7%	?
CC(=O)Nc1ccccc1-c1nc2ccccc2n(CC(=O)Nc2ccc(C)c(Cl)c2)c1=O	-1.6%	·	15.3	-23.0%	0.3%	·
COc1ccc(-n2c(=O)c3c(c4cc(OC)ccc4n3C)n(CC(=O)N3CCCC3)c2=O)cc1	4.6%	·	12.1	-3.6%	-9.2%	·
COc1cccc(-c2nc(CS(=O)(=O)CC(=O)NCCC(C)C)c(C)o2)c1	2.1%	-2.1%	-16.7	-23.9%	44.7µM*	-8.2%
CCOC(=O)c1cc2c(=O)n3ccccc3nc2n(Cc2ccco2)c1=NC(=O)c1cccnc1	?	-4.9%	-15.9	-1.6%	22.4µM*	24.6%
COc1ccc(N=c2ssnc2Cl)cc1	-17.6%	?	·	-21.5%	56.2µM*	?
O=[N+]([O-])c1ccc(N=Nc2c(O)[nH]c3ccc(F)cc23)cc1	-20.5%	12.5%	-29.3	-1.3%	2.0%	15.1%
N#Cc1c(N)nc(Sc2ccc(Cl)cc2)c(C#N)c1-c1ccccc1Cl	-18.5%	-4.8%	-77.9*	28.2µM*	-0.3%	5.4%
COc1ccc(Oc2c(Cl)cnn(-c3ccc(Cl)c(Cl)c3)c2=O)cc1	-11.5%	3.5%	28.2	28.2µM*	6.9%	1.2%
CCOc1ccc(C(C)NC(=S)NC2CCCCC2)cc1 (centres undefined)	-4.2%	2.1%	?	-9.2%	0.9%	11.1%
COc1ccc2cc(C3CC(c4ccco4)=NN3S(=O)(=O)c3ccccc3)c(Cl)nc2c1 (centres undefined)	1.5%	-2.9%	-10.8	-4.3%	-0.4%	-1.4%
COc1ccc(/C=N/NC(=O)c2[nH]c3ccc(Br)cc3c2-c2ccccc2)cc1	-2.0%	4.7%	·	-18.1%	6.5%	3.1%
O=C(NC(N1CCOCC1)C(Cl)(Cl)Cl)c1ccccc1Cl (centres undefined)	-1.0%	2.5%	0.9	20.1%	20µM*	8.2%
COCCN(C)c1ccc2c(-c3ccccc3OC)noc2n1	·	·	31.6	·	·	·
COc1cc(CNC(C)(C)CO)ccc1OCC(=O)NC(C)(C)C	-3.9%	1.6%	4.5	-12.3%	-0.7%	8.6%
Cc1ccc(S(=O)(=O)NCc2ccc(C(=O)N3CCN(Cc4ccccc4)CC3)cc2)cc1	0.4%	3.7%	-92.9*	·	-28.4%	-9.4%
COc1ccccc1NC(=O)Cn1c(=O)c(CNc2ccc(C)cc2)cc2cc3c(cc21)OCCO3	-9.0%	·	24.2	20.5%	1.5%	·
CC(C)N1C/C(=C/c2ccsc2)C(=O)/C(=C/c2ccsc2)C1	-9.6%	-29.5%	-84.6*	15.8µM*	-33.7%	-15.9%
N#Cc1ccccc1OCC(=O)Nc1nc(-c2ccccn2)cs1	-15.0%	·	-11.3	-9.0%	·	-7.5%
O=C(c1cnn(-c2nccc(-c3ccccc3F)n2)c1C1CC1)N1CCCCC1c1cccnc1 (centres undefined)	·	·	·	-8.3%	·	·
